Where “and” joins values, the source holds several entries; their conditions need not be identical. Equal entries are not always repeated. Inconclusive results are not listed. Calls of active or inactive are those of the source. Unless noted, the call rests on the fitted dose curve; in most records, active means well fitted curve in the direction sought with a large enough effect; inconclusive means small, poorly fitted or top-dose-only effect, or another doubt; inactive means no such curve, though single readings can be large; an effect the other way counts as inactive or inconclusive. Where only a bound is given, the exact number is not on record here.

Data on nine compounds can be found in PubChem BioAssay (NCATS).

Experiment [1] has as its target Cytochrome P450 1A2 (Homo sapiens) (UniProt P05177). As to the kind of experiment: p450-cyp1a2 (AID 410; calls by dose curve; further: potency means the concentration at half of the fitted maximal effect;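 on activity change, negative = inhibition: -100% = full effect of reference inhibitor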). The gist of the method: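 Human CYP1A2 (20nM) demethylated Luciferin-ME at its Km (100uM) in 100mM KPO4. After 10 min compound preincubation, NADPH regeneration ran the reaction 60 min at room temperature. Luciferin was read by luminescence, normalized to 57 uM furafylline.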

Experiment [2] has as its target Glucocorticoid receptor (Homo sapiens) (UniProt P04150). Put plainly: GR-GFP Redistribution (AID 450;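 active means compounds whose dose series gives a full or clear partial fitted curve of increased nuclear translocation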; further: potency means the concentration at half of the fitted maximal effect). The note with it: U2OS GR-GFP nuclear translocation, laser cytometry, 2 h.
Experiment [3] has the same target. As to the kind of experiment: GR-EFC Redistribution (AID 451; calls by dose curve; further: potency means the concentration at half of the fitted maximal effect). The note with it: CHO-K1 GR-EFC translocation, beta-gal luminescence, 2 h. The method, boiled down:
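CHO-K1 cells stably expressing nuclear-localized β-gal enzyme acceptor and GR fused C-terminally to the enzyme donor fragment; ligand-driven nuclear translocation restores β-gal by complementation. Compounds titrated up to 46 uM final, 2 h at 37 °C; luminescence read.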

The target in experiment [4] is 3',5'-cyclic-AMP phosphodiesterase 4B (Homo sapiens) (UniProt Q07343). As to the kind of experiment: qHTS Assay for Inhibitors of PDE-IV (AID 607; active means well fitted activation curve with a large enough effect in the main read-out, with a control signal flat, not every such curve was filed as active; further: % of control where 0% means no effect). The method, boiled down: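 Live HEK293 cells with a modified cyclic nucleotide-gated (CNG) channel report intracellular cAMP via membrane-potential dye fluorescence (ex 535/em 590 nm). Endogenous PDE-IV was targeted. Compounds were tested at up to 22.9 uM final; RO 20-1724 100 uM served as control.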
In general terms: qHTS replaces the single test concentration by a dilution series.

Experiment [5] can be described thus: qHTS Assay for Lipid Storage Modulators (AID 1519; calls by dose curve; on activity change, negative = inhibition: on the % scale 0 is the no-effect control and ±100 the full control effect). The note with it: Drosophila S3 cells, BODIPY lipid droplet/cell ratio, laser cytometry, cells loaded with oleic acid. The gist of the method:
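Cells seeded at 5,000 per well were treated with compounds over a concentration series and loaded with oleic acid (400 uM, as added). Lipid droplet fluorescence (488 nm excitation, 500-530 nm channel) was read by laser-scanning cytometry and normalized to 20 uM Triacsin C.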

Experiment [6] concerns the target Ubiquitin carboxyl-terminal hydrolase 1 (Homo sapiens) (UniProt O94782). As to the kind of experiment: Inhibitors of USP1/UAF1: Pilot qHTS (AID 504865).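 Further: rhodamine fluorescence freed from ubiquitin-rhodamine substrate followed over time; top concentration of the series differs between compounds; on the % scale 0 is the no-effect control and ±100 the full control effect; nearly all actives have a fitted effect of over 35% in size.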 The gist of the method: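 In 50mM HEPES pH 7.8 containing 0.5mM EDTA, 1mM TCEP, 0.1 mg/ml BSA and 0.01% Tween-20, 1nM USP1/UAF1 is exposed to compound for 15 min, then Ub-Rho (150nM final) is added and fluorescence is read over time.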

In experiment [7] the test system is Zika virus NS2B-NS3 protease. Put plainly: Primary screen GU AMC qHTS for Zika virus inhibitors (AID 1347154).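 Further: 0% = no-inhibitor control and -100% = no-enzyme control; nearly all actives have a fitted effect of over 70% in size.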 The gist of the method: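 Unlinked Zika NS2B hydrophilic domain/NS3 protease domain noncovalent complex (25 nM final) in 10 mM Tris-HCl pH 8.0, 0.01% Tween 20, with AMC peptide substrate. Fluorescence (ex 340, em 450 nm) change over 15 min, room temperature; percent inhibition fitted to 4-parameter Hill equation.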

In experiment [8] the target is DNA dC->dU-editing enzyme APOBEC-3G (Homo sapiens) (UniProt Q9HC16). As to the kind of experiment: qHTS for inhibitors of Vif-A3G interactions: Validation (AID 588379). Further: potency means the concentration at half of the fitted maximal effect. On activity change, negative = inhibition: 0% is about no effect. The method, boiled down:
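HeLa cells stably expressing Vif and A3G-eYFP, 700 cells/well, incubated overnight at 37 deg C, then exposed to compound overnight at 37 deg C. Inhibition of Vif-mediated degradation read as increased yellow fluorescence (Ex 488/Em 500-530) by laser-scanning cytometry.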

Experiment [9] concerns Zika virus NS2B-NS3 protease (linked construct). Put plainly: Primary screen NINDS Rhodamine qHTS for Zika virus inhibitors (AID 1347160). Further: nearly all actives have a fitted effect of over 55% in size. Further: potency means the concentration at half of the fitted maximal effect. The gist of the method:
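Percent inhibition, normalized to uninhibited and enzyme-free controls, is fitted to a 4-parameter Hill equation. Fluorescence change comes from a 15-min cleavage of 1.5 microM bis-peptide Rhodamine110 substrate by 25 nM linked NS2B-NS3 at room temperature.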

Experiment [10] can be described thus: OV-KATE Cancer Cell Toxicity qHTS against the NCATS CANVASS Library (AID 1347345). Further: on the % scale 0 is the no-effect control and ±100 the full control effect. The gist of the method: (§1)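 In this cytotoxicity screen, 1000 cells per well rested 4 hours, then received compound (11 concentrations) for a 72-hour incubation; an ATP-dependent luminescent signal (CellTiter-Glo) was the endpoint.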
The nature of experiment [11]: HPAF-II Cancer Cell Toxicity qHTS against the NCATS CANVASS Library (AID 1347346). Further: on the % scale 0 is the no-effect control and ±100 the full control effect; nearly all actives have a fitted effect of over 55% in size. The gist of the method:
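HPAF-II cells were seeded at 1000 cells/well, allowed to settle for 4 h at 37 degrees C, then exposed to compounds in an 11-point series for 72 h. Viability was read by CellTiter-Glo luminescence.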

Experiment [12] can be described thus: OV-SAHO Cancer Cell Toxicity qHTS against the NCATS CANVASS Library (AID 1347348). Further: on the % scale 0 is the no-effect control and ±100 the full control effect; nearly all actives have a fitted effect of over 55% in size. The method, boiled down: as §1
Experiment [13] is described as follows: Panc-1005 Cancer Cell Toxicity qHTS against the NCATS CANVASS Library (AID 1347349). Further: on the % scale 0 is the no-effect control and ±100 the full control effect; nearly all actives have a fitted effect of over 60% in size. The method, boiled down: as §1
A short description of experiment [14]: COV-362 Cancer Cell Toxicity qHTS against the NCATS CANVASS Library (AID 1347352). Further: on the % scale 0 is the no-effect control and ±100 the full control effect. The gist of the method:
(§2)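 Cells were seeded at 1000 per well and allowed to settle 4 hours at 37 degrees C before pin transfer of compounds as an 11-point series. Viability was read by CellTiter-Glo luminescence after 72 hours' exposure.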

Experiment [15] can be described thus: UWB1.289-WTBRCA1 Cancer Cell Toxicity qHTS against the NCATS CANVASS Library (AID 1347354). The gist of the method: as §2
Experiment [16] in a line: HEK293 24hr Apoptosis Induction qHTS against the NCATS CANVASS Library (AID 1347359). Further: 0% is about no effect. The gist of the method:
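HEK293 cells (500/well, DMEM + 10% FBS) were exposed to compounds in an 11-point series for 24 hours at 37 degrees C, then caspase-3/7 activity was read by Caspase-Glo DEVD luciferase luminescence after 15 min.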

Experiment [17] can be described thus: HEK293 12hr Apoptosis Induction qHTS against the NCATS CANVASS Library (AID 1347361). Further: 0% is about no effect. The method, boiled down:
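Cells are seeded, dosed with an 11-point compound series and incubated 12 hours. Caspase-3/7 activity is detected by luminescent DEVD-substrate reagent after 15 minutes at room temperature.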

Experiment [18] has as its system NAD(P)H diaphorase (Clostridium kluyveri). As to the kind of experiment: Diaphorse counterscreen qHTS: Assay Interference Panel against the NCATS CANVASS Library (AID 1347362). Further: 0% is about no effect. The gist of the method: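 Clostridium kluyveri diaphorase in PBS with 0.01% Tween-20 was preincubated 15 min at room temperature in the dark with compounds (11-point series). Resorufin fluorescence (ex 525/20, em 598/25) was read 5 min after adding resazurin/NADH.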
A general note: Counterscreens check selectivity or assay interference.

Experiment [19] has as its target Luciferin 4-monooxygenase (Photinus pyralis) (UniProt P08659). Put plainly: Firefly luciferase counterscreen qHTS: Assay Interference Panel against the NCATS CANVASS Library (AID 1347363). Further: 0% is about no effect. The method, boiled down:
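Purified P. pyralis luciferase was added to compounds (11-point series) preincubated 15 min at room temperature with substrate containing 0.013 mM D-luciferin and 0.013 mM ATP; luminescence was read after 5 min.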

Experiment [20] deals with Mitogen-activated protein kinase 10 (Mus musculus) (UniProt Q61831). Put plainly: JNK3 AlphaScreen Assay (AID 530; active means well fitted curve in either direction with a large enough effect, not every such curve was filed as active;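 further: kinase came from lysate of stimulated human HepG2 cells; signal reports phosphorylation of biotinylated GST-cJun 1-79 at Ser73 with 10 µM ATP; on the % scale 0 is the no-effect control and ±100 the full control effect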). The gist of the method: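 JNK3 came from HepG2 lysates pre-activated with IL-1beta and TNF-alpha and phosphorylated biotinylated GST-cJun (1-79) at 10 uM ATP, pH 7.6, room temperature. Compounds were titrated. AlphaScreen signal used anti-phospho-cJun (Ser73) antibody.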
(In general: Alpha assays give light when donor and acceptor beads are brought close together.)

Chain of Cytochrome P450 1A2 (Homo sapiens) (P05177 whole entry, looked up): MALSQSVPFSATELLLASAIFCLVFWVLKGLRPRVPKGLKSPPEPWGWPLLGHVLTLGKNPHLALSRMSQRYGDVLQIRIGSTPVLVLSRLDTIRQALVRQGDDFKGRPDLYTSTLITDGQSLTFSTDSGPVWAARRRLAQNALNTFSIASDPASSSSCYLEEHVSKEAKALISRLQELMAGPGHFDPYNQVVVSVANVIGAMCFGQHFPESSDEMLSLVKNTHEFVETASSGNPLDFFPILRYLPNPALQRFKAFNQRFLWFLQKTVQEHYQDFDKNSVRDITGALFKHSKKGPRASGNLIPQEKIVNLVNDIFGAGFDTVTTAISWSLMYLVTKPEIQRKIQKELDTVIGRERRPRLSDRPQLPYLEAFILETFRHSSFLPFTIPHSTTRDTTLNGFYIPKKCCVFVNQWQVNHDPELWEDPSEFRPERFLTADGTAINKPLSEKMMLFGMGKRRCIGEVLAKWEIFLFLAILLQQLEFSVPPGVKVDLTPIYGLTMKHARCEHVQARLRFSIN
Chain of 3',5'-cyclic-AMP phosphodiesterase 4B (Homo sapiens) (Q07343 whole entry, looked up): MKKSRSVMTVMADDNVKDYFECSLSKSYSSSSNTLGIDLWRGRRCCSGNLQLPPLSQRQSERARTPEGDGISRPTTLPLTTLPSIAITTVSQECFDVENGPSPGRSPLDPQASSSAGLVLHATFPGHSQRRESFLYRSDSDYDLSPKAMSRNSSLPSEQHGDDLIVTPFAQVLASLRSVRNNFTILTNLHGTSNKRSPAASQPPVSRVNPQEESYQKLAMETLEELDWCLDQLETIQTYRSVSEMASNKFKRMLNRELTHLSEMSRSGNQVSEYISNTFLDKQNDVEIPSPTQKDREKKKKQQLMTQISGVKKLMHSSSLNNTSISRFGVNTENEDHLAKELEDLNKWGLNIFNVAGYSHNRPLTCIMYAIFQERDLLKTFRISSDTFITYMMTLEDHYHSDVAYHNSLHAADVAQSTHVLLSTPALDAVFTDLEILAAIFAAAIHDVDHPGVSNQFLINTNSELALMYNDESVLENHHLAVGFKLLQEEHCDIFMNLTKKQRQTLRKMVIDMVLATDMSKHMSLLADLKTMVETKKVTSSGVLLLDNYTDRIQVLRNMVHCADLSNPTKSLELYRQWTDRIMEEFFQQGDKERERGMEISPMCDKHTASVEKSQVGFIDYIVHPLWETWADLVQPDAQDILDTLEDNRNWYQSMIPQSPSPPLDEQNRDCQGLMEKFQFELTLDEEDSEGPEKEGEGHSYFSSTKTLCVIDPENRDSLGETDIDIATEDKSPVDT
Chain of DNA dC->dU-editing enzyme APOBEC-3G (Homo sapiens) (Q9HC16 whole entry, looked up): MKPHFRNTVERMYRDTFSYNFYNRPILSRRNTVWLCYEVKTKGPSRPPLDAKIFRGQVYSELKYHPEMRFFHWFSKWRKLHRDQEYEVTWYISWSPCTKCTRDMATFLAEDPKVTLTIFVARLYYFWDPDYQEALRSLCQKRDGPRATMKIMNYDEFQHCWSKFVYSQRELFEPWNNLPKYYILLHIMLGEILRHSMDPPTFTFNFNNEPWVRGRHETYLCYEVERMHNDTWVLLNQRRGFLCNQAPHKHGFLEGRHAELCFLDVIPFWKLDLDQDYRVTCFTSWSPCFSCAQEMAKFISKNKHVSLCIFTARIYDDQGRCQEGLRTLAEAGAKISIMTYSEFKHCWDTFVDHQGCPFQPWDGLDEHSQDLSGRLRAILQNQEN
Chain of Glucocorticoid receptor (Homo sapiens) (P04150 whole entry, looked up): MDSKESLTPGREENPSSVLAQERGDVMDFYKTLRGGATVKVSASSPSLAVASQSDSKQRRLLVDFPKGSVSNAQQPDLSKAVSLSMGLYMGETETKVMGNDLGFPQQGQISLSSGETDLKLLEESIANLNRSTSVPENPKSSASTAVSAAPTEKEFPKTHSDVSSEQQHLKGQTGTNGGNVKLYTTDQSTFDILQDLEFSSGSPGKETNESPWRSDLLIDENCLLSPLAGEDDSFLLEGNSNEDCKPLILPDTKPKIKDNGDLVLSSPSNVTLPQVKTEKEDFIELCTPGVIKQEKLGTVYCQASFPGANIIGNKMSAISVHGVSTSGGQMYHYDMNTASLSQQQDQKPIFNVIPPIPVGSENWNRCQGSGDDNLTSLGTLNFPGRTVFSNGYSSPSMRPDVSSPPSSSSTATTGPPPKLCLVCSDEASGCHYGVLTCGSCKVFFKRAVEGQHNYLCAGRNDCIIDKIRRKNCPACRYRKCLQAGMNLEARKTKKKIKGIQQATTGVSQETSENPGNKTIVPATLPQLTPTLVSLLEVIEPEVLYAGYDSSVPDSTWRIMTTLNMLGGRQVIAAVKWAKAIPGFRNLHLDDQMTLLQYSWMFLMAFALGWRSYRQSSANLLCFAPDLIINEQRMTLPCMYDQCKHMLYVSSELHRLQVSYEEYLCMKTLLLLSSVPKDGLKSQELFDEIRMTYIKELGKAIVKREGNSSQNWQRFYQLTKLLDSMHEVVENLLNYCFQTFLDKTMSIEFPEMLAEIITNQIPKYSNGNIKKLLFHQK
Chain of Ubiquitin carboxyl-terminal hydrolase 1 (Homo sapiens) (O94782 whole entry, looked up): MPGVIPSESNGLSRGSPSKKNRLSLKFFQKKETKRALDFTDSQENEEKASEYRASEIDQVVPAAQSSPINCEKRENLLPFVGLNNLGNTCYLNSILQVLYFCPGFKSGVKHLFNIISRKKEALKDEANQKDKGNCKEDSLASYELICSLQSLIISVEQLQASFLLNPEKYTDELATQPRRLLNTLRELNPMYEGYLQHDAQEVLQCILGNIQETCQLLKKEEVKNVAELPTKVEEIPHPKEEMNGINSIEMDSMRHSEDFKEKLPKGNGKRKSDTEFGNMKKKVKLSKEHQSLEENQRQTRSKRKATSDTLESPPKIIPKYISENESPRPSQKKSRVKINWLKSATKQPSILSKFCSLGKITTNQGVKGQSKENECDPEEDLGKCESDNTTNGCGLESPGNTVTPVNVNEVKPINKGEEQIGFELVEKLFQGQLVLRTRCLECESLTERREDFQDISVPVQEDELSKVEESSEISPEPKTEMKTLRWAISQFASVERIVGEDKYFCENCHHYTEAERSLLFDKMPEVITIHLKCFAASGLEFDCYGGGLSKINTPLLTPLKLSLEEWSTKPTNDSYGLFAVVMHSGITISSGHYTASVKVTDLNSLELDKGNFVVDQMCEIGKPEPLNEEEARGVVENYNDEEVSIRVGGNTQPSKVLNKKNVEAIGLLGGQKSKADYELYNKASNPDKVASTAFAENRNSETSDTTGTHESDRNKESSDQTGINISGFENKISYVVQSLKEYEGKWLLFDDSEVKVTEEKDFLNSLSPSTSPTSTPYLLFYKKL
Chain of Luciferin 4-monooxygenase (Photinus pyralis) (P08659 whole entry, looked up): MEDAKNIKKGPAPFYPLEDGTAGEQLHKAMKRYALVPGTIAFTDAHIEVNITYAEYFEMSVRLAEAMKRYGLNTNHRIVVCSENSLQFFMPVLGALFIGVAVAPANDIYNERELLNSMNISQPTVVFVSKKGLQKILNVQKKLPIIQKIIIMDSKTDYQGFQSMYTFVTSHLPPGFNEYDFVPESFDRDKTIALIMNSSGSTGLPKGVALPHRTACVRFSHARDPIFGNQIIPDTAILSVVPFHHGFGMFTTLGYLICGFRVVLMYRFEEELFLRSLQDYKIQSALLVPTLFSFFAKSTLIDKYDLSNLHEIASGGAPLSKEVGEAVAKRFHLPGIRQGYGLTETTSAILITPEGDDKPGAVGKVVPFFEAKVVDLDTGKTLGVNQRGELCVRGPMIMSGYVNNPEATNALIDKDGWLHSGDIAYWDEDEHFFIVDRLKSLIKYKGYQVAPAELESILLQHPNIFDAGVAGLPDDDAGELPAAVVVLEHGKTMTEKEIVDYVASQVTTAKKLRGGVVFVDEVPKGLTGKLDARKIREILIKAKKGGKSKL

As for `CCNC(=O)[C@@H]1O[C@@H](n2cnc3c(N)ncnc32)[C@H](O)[C@H]1O`, the Potency entry in experiment [1], in experiment [4], in [6] and in experiment [7] was “inactive” in each case. Further, the Potency in experiment [2] and in experiment [3] was > 46 µM (inactive) throughout. In experiment [5] (at 57.5 µM (top of the series)), the activity change, negative = inhibition was 0.939% (inactive). Besides, the figures for the max response in [5] (measured here: cell count channel max response) and in [5] (measured here: lipid channel max response) were -12.5% and -10.6%, respectively.
Consider `CN1Cc2ccccc2[C@@H]2c3cccc4[nH]cc(c34)C[C@H]21`, for which the results for the Potency in [2], in experiment [3] and in experiment [8] were > 46 µM (inactive), > 46 µM (inactive) and 26.6 µM (active), respectively. In experiment [7], the Potency entry is “inactive”.
With `COc1ccc(C23Oc4cc(OC)cc(OC)c4[C@](O)([C@H](c4ccccc4)C2C(=O)NCCCCNC(=O)c2ccccc2)[C@@H]3O)cc1` (stereo partly specified), the Potency in experiment [9] was 49.3 µM (active). The Potency entry in [10], in experiment [11], in experiment [12], in experiment [13], in experiment [14] and in experiment [15] was “inactive” each time. The Potency entry in experiment [16] and in [17] was “inactive” in each case. Besides, the compound was classed as inactive in experiment [18] and in experiment [19].
For the compound `CC1(C)N(O)C(c2ccc(C(=O)O)cc2)=[N+]([O-])C1(C)C`, the Potency in experiment [1] is 31.6 µM (active); in experiment [2], > 46 µM (inactive); in experiment [3] it was > 46 µM (inactive). In addition, the outcome in experiment [20] was inactive. Besides, in [7], the Potency result was “inactive”.
Regarding `C[C@H](N)Cc1c[nH]c2ccc(OCc3cccs3)cc12`, the Potency was 1.58 µM (active) and 126 nM (active) in experiment [1]; > 46 µM (inactive) in experiment [2]; > 46 µM (inactive) in experiment [3]. In addition, the call in experiment [20] was inactive. The Potency result in experiment [4] and in [7] was “inactive” each time.
As for `O[C@@H](Cc1ccncc1)C(Cl)(Cl)Cl`, the Potency in [2] and in [3] was > 46 µM (inactive) throughout. Moreover, the result in experiment [20] was inactive. The Potency result in experiment [4], in experiment [6], in experiment [8] and in experiment [7] was “inactive” throughout.
With `CCN1C[C@]2(C)CC[C@@H](O)[C@]34C1[C@H](C[C@H]23)C12CCC(CC14)[C@](O)(CO)[C@H]2O` (stereo partly specified), the Potency entry in [9], in experiment [10], in experiment [11], in [12], in experiment [13] and in experiment [14] was “inactive” in each case. The Potency result in [15], in experiment [16] and in [17] was “inactive” in each case. In addition, the outcome in [18] and in experiment [19] was inactive.
As to `Fc1ccc(C(OCCN2CCN(C/C=C\c3ccccc3)CC2)c2ccc(F)cc2)cc1`, the Potency in experiment [1] was 31.6 µM (active); in experiment [3] it was > 46 µM (inactive). For the same compound, in [20], the compound was called inactive. Also, the Potency result in experiment [6], in experiment [8] and in [7] was “inactive” each time.
For the compound `CCCC(=O)OCC[N+](C)(C)C`, in [2], the Potency is > 20.6 µM (inactive). Also, in experiment [7], the Potency entry was “inactive”.
